# In PubChem BioAssay AID488900 (National Center for Advancing Translational Sciences (NCATS), 2010):
# Results filed as inconclusive are left out. Active and inactive are the calls of the source. Calls come from the whole dose curve; as a rule, active = well fitted curve in the direction sought with a large enough effect; inconclusive = small, poorly fitted or top-dose-only effect, or effect the other way, or another doubt; inactive = no such curve, though single readings can be large or run the other way.
# Assay: Secondary Assay for lipid storage modulators: Hela cell LDSA assay for probe SAR
# Settings: HeLa lipid droplet accumulation, BODIPY 493/503 cytometry, oleate-fed
# From the text: NIH Molecular Libraries Probe Production Centers Network [MLPCN] NIH Chemical Genomics Center [NCGC] MLPCN Grant: 1 R03 MH085686-01 Assay Submitter (PI): Beller, Mathias; Max-Planck-Institut fur Biophysikalische Chemie NCGC Assay Overview: Storing lipids as a reservoir for energy or the anabolism of elementary metabolites is a common feature of probably all cells and is conserved from bacteria to humans. The universal cellular lipid storage organelle is the so-called lipid storage droplet (LD). Although ubiquitous, LDs share a simple structure composed of a hydrophobic core that harbors the storage lipids, which is shielded by a droplet-specific phospholipid monolayer to which proteins are attached. The current model of LD biogenesis involves an incorporation of the lipid core into the membrane leaflets of the endoplasmic reticulum (ER) followed by a subsequent budding-like maturation of a LD, which ultimately pinches off. […]
# NCGC Assay Protocol Summary: The assay was performed with Hela cells, using an oleic acid feeding protocol similar to the S3 assay. […] Fluorescence was detected by excitation of the fluorophores with a 488-nm laser on an Acumen Explorer (TTP Lab Tech). […] Cells were detected using channel 3 (575-640 nm) with 5-um width and 100-um depth filters. The ratio of the number of objects in PMT channel 2 over the number of objects in PMT channel 3 was also calculated. […]
smiles,measurement,value
CCC/C=C/C/C=C/C=C/C=N/NN=O,Potency,11.2 nM (active)
